LASV entry inh – qHTS for Inhibitors of binding or entry into cells for Lassa Virus. Lassa virus pseudotype entry inhibition, cell reporter. Potency, µM (highest dose often 37.9 µM), most hits filed as inhibitors. 1.2% of 300,000 active; calls by dose curve; tested in HEK293 cells; further: nearly all actives have a fitted effect of over 50% in size
MARV entry inh – qHTS for inhibitors of binding or entry into cells for Marburg Virus; Marburg virus pseudotyped entry inhibition, cell reporter; Potency, µM (titrated, usually from 37.8 µM), hits mostly inhibitors; 1.8% of 300,000 active; AID 540276, 2011; calls by dose curve; tested in HEK293 cells
VACV mCherry inh – qHTS for Stage-Specific Inhibitors of Vaccinia Orthopoxvirus: mCherry Reporter Primary qHTS. Vaccinia virus mCherry reporter infection, fluorescence. Potency, µM (highest dose often 36.5 µM), most hits filed as inhibitors. 0.63% of 310,000 active. AID 720579, 2013; calls by dose curve; tested in A549 cells; further: nearly all actives have a fitted effect of over 35% in size
Vaccinia Venus – qHTS for Stage-Specific Inhibitors of Vaccinia Orthopoxvirus: Venus Reporter Primary qHTS; Potency, µM (series often up to 36.5 µM), hits mostly inhibitors; Vaccinia virus Venus reporter expression, fluorescence; 0.46% of 330,000 active; calls by dose curve; tested in A549 cells; further: nearly all actives have a fitted effect of over 30% in size
FMDV antiviral – High Throughput Screening for Foot and Mouth Disease Virus Antivirals | Potency, µM (titrated, usually from 57.9 µM), most hits filed as inhibitors | FMDV antiviral cell-based qHTS | AID 1159524, 2015 | 1.2% of 410,000 active; calls by dose curve; tested in HEK293T cells; further: read-out not given here; nearly all actives have a fitted effect of over 45% in size
HCMV inh – qHTS Assay for inhibitors of the human cytomegalovirus (HCMV); AID 1259415, 2018; 4.5% of 410,000 active; HFF cells, HCMV-luciferase reporter, 72 h; hits give low values; activity change, negative = inhibition, % at 57.5 µM; in the data active means activity change below about -60%; inconclusive means no clear call, values can overlap the other calls; inactive means above about -39%
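Compounds were evaluated in HFFs infected with an HCMV luciferase reporter virus (MOI 1 PFU/cell). Luciferase in lysates collected 72 h post infection served as the replication measure.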
Hits are given with their value; – = inactive; ? = inconclusive; · = not tested or not shown; ! = not confirmed by another sample; [ ] = dose if it differs, or a comment. The list is not random: actives were taken first. Their share in the collection is about 6.5%.

SMILES	LASV entry inh	MARV entry inh	VACV mCherry inh	Vaccinia Venus	FMDV antiviral	HCMV inh
Cc1cn2c(=O)cc(COc3ccccc3NC(=O)c3ccccc3C)nc2s1	–	–	–	–	–	–
O=c1cc(CSc2nnc(C3CC3)n2Cc2ccccc2)nc2sccn12	–	–	·	·	–	–
CN1CCN(CC(=O)N2N=C(c3cccs3)CC2c2ccco2)CC1 (stereo not given)	?	–	–	–	–	–
COc1ccc(-c2nc3c(-c4ccc(Cl)cc4)cnn3cc2C)cc1F	?	–	–	–	–	-76
COCCn1cnc2cnc(Nc3cc(OC)c(OC)c(OC)c3)cc21	·	·	·	·	·	–
COc1ccc(C(=O)NCC2Cc3cc(C)cc(-c4cc(C(C)=O)ccc4F)c3O2)c(OC)c1OC (stereo not given)	·	·	–	–	–	·
O=C(Cn1c(=O)oc2cc(S(=O)(=O)N3CCCC3)ccc21)NCc1ccc(F)cc1	–	–	–	–	–	-69.8!
O=c1c2ccccc2nc(/C=C/c2cc(Br)ccc2O)n1CCO	·	·	·	·	?	-98
COc1cc(C2C(C#N)=C(N)Oc3cc(N)ccc32)cc(OC)c1OC (stereo not given)	?	5.6µM	·	?	–	–
Cc1ccc2nc(NC(=O)c3ccccn3)sc2c1	·	?	22µM	?	8.9µM	-98
COc1ccc2c(c1)CCc1c(C(=O)Nc3c(C)nn(Cc4ccc(C)cc4)c3C)noc1-2	–	?	?	?	?	-96.3
O=C(CSc1nc2ccsc2c(=O)n1CC1CCC(C(=O)O)CC1)NCCc1ccc(Cl)cc1 (stereo not given)	·	·	·	·	–	–
CCSc1nc(-c2ccccc2)nc(C(Cl)Cl)n1	·	·	?	10µM	–	-82
COc1ccc(/C=N/Nc2nnc(C)n2N)cc1OC	?	?	?	?	–	-60.9
CCOc1cc(NC(=O)c2ccccn2)c(OCC)cc1NC(=O)c1ccc(Cl)cc1	·	·	·	·	–	–
COc1ccc(N/C=C2\CCc3ccccc3C2=O)cc1	·	·	·	·	25µM	–
CC(C)CO/N=C1\C[C@@H](O)[C@@H](O)[C@@H]2[C@@H]3C(=O)N(C4CCCCC4)C(=O)[C@@H]3CC[C@@H]12	·	–	·	·	·	·
CCCn1c(N)c(N(CCOC)C(=O)c2ccc([N+](=O)[O-])c(C)c2)c(=O)[nH]c1=O	–	–	–	–	–	–
Cc1cccc(Nc2cc(C)c3c(O)cccc3n2)c1C	?	?	14.1µM	?	–	-65.4
C=CCN(c1ccccc1)S(=O)(=O)c1cccc(C(=O)Nc2ccncc2)c1	?	?	–	–	22.4µM	-75.1
COc1ccccc1C(=O)NC(=O)Nc1ccc(-c2cc(C(F)(F)F)nn2-c2ccccc2)cc1	–	–	–	–	?	–
CCc1cc(C(=O)c2ccc(C)cc2)c(NC(=O)CCl)s1	?	?	–	–	–	–
Cc1cc(S(=O)(=O)c2ccc([N+](=O)[O-])cn2)ccc1Br	?	10µM	–	–	8.9µM	-98
Cc1cccc(N(CC(=O)NCCc2ccccc2)S(=O)(=O)c2ccccc2)c1C	?	–	–	–	–	–
COc1ccc(COC(=O)NN=C2C[C@@H](O)[C@@H](O)[C@@H]3[C@H]4C(=O)N(Cc5ccccc5)C(=O)[C@@H]4CC[C@@H]23)cc1	4.45µM	–	·	·	·	·
SMILES	LASV entry inh	MARV entry inh	VACV mCherry inh	Vaccinia Venus	FMDV antiviral	HCMV inh
CCOC(CNc1ncnc2sc(-c3ccccc3)cc12)OCC	·	·	·	·	–	-72
COCCNC(=O)C1CCCN(C(=O)c2cc(C)nn2C(C)(C)C)CC1 (stereo not given)	·	·	–	–	–	-60
CCN(c1ccccc1)S(=O)(=O)c1cccc(C(=O)OCC(=O)c2c(N)n(C)c(=O)n(C)c2=O)c1	·	·	·	·	–	–
CCN1Cc2c(/C=C/c3ccccc3)nc3ccc(OC)cc3c2N(c2cccc(Cl)c2)C1	·	·	?	?	39.8µM	-101.8
COc1cccc(CN2CC3(CN(S(C)(=O)=O)C3)c3c(n(C)c4cc(OC)ccc34)[C@H]2CO)c1	·	·	·	·	·	–
Fc1ccc(-n2ncc3c(Nc4cccc(Cl)c4)ncnc32)cc1	–	·	–	–	–	-65.6
COc1ccc(Nc2cc(C(=O)NCCCN(C)Cc3ccccc3)c3ccccc3n2)cc1	–	·	?	–	–	-93.4
Cc1nc(CC(=O)c2c(C)cc(O)cc2O)cs1	–	–	–	–	·	-70.6
CCN(c1cccc(C)c1)S(=O)(=O)c1ccc(-c2ccc(=O)[nH]n2)o1	·	·	·	·	–	?
CCCSc1ccc([C@@H]2[C@H]3C(=O)N(CC)C(=O)[C@H]3[C@]3(C(=O)OC)CCCCN23)cc1	·	·	–	–	?	–
CN(CC(=O)Nc1c(Cl)cccc1Cl)C(=O)C1CSC2(C)CCC(=O)N12 (stereo not given)	–	–	–	–	–	–
O=S(=O)(Cc1ccccc1)NCCc1cccc(Cl)c1	–	–	–	–	–	–
COc1ccc(NC(=O)N(C)[C@H]2C[C@H]3c4[nH]c5ccc(-c6ccc(OC)cc6)cc5c4CCN3C[C@H]2[C@H](C)O)cc1	·	·	–	?	–	-104
COc1ccc2cc(-c3cn4c(n3)sc3cc(F)ccc34)c(=O)oc2c1	–	·	–	–	–	–
C[C@H](CO)N1C[C@H](C)[C@@H](CN(C)CC2CCCCC2)Oc2c(NC(=O)Cc3ccccc3)cccc2C1=O	·	·	?	10µM	–	–
Cc1ccc(C2=Nc3ccccc3N(CC(=O)NCc3ccc(F)cc3)C(=O)C2)cc1C	–	·	?	–	–	–
Cc1ccc2nc(-c3ccc(C)c(NC(=O)COc4ccc(Br)cc4)c3)oc2c1	·	·	–	–	·	·
COCCn1c(C)cc(C(=O)CSc2nc3ccccc3o2)c1C	?	?	·	·	–	–
CCOc1cc(/C=N/NC(=O)COc2ccc(Cl)cc2)ccc1OS(=O)(=O)c1ccccc1	?	6.5µM	?	?	–	–
Cc1c(C(=O)N2CCC(C)CC2)oc2ccc3c(c12)C(O)CC1(CCCCC1)O3 (stereo not given)	·	·	–[7.34 µM]	–[7.34 µM]	–	-70
CC(=O)CCc1oc2ccc(C)cc2c1-c1ccccc1	4µM	–	–	–	–	–
NS(=O)(=O)c1ccc(N=Nc2c(O)[nH]c3ccc(C(=O)NCCc4cnc[nH]4)cc23)cc1	4.99µM	·	·	·	·	·
COc1cccc(NC(=O)CN(c2cccc(C(F)(F)F)c2)S(C)(=O)=O)c1	?	?	·	·	–	–
Cc1cccc(S(=O)(=O)N[C@H]2CC[C@@]34CCCN3C(=O)CCC[C@H]4[C@H]2C)c1	·	·	·	·	·	–
CC1(C)NC(=O)N(CC(O)CN(c2ccccc2)S(=O)(=O)c2ccccc2[N+](=O)[O-])C1=O (stereo not given)	–	–	–	–	–	–
Cn1c(=O)n(C)c2cc([N+](=O)[O-])c(N3CCN(C(=O)C(C)(C)C)CC3)cc21	?	?	–	–	?	–
O=C(CCC1N=C2c3ccccc3N=C(SCc3ccccc3F)N2C1=O)NC1CCCCC1 (stereo not given)	–	·	–	–	–	–
